We go through 8 molecules from PubChem BioAssay (NCI).

The panel holds about 83,000 compounds, 20% with a hit somewhere; the sample as a whole holds those more often.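 In brief: 96-well plates, 48 h treatment, single concentration, percent growth endpoint.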 A number with no mark means an inactive call. The source made the active and inactive calls. The calls were made as follows: active = growth percent below 10; inactive = the rest.

Test systems include SK-MEL-2 melanoma; EKVX NSCLC; SN12C renal; UO-31 renal; TK-10 renal; ACHN renal; CAKI-1 renal; CCRF-CEM leukemia; MOLT-4 leukemia; SR leukemia; OVCAR-8 ovarian; OVCAR-5 ovarian; OVCAR-4 ovarian; SK-OV-3 ovarian; IGROV1 ovarian; OVCAR-3 ovarian; HS 578T breast; NCI/ADR-RES ovarian; A498 renal; RPMI-8226 leukemia.
What all share (test): NCI-60 one-dose screen, 48 h (100 = growth as untreated, 0 = no growth, -100 = all killed)
Details in all cases: 10 µM unless noted

Regarding `CCOC(=O)c1ccc2c(c1)[n+](=O)c(C(C)=O)c(C(F)(F)F)n2[O-]`, the growth in the test on SK-MEL-2 melanoma is 12.1%; with EKVX NSCLC it was 29.1%; in the test with SN12C renal, 4.58% (active); in the test on UO-31 renal, 27.4%; in the test with TK-10 renal, 40.9%; in the test with ACHN renal, 5.29% (active). The growth was 40% in the test with CAKI-1 renal; -18.1% (active) with CCRF-CEM leukemia; -56.4% (active) in the test on MOLT-4 leukemia; -59.2% (active) with SR leukemia; -42.6% (active) in the test on OVCAR-8 ovarian; -1.19% (active) with OVCAR-5 ovarian. The growth was -5.96% (active) with OVCAR-4 ovarian; 24.8% in the test with SK-OV-3 ovarian; -81.1% (active) in the test with IGROV1 ovarian; -84.7% (active) in the test on OVCAR-3 ovarian; -23.9% (active) in the test with HS 578T breast; 6.85% (active) in the test with NCI/ADR-RES ovarian.
As to `O=C1/C(=C/c2ccccc2)COc2ccc(O)cc21`, the growth with SK-MEL-2 melanoma was 104%; in the test with EKVX NSCLC, 105%; in the test with SN12C renal, 91.7%; in the test with UO-31 renal, 76.4%; with TK-10 renal, 106%; with ACHN renal it was 101%. Further, the growth with A498 renal is 99.5%; in the test with CCRF-CEM leukemia it was 21.5%; with MOLT-4 leukemia, 78.6%; in the test on SR leukemia, 17.6%; in the test with RPMI-8226 leukemia, -16.5% (active); with OVCAR-8 ovarian it was 95.9%. In addition, the growth in the test with OVCAR-5 ovarian is 104%; in the test on OVCAR-4 ovarian, 99.5%; with SK-OV-3 ovarian, 124%; with IGROV1 ovarian it was 105%; in the test on OVCAR-3 ovarian, 98.7%; with HS 578T breast, 107%. For the same molecule, the growth in the test with NCI/ADR-RES ovarian was 104%.
For the molecule `CN1CCN(Cc2ccc(NC(=O)c3cncc(C#Cc4cnc(N)c5ncccc45)c3)cc2Cl)CC1`, the growth was 56.5% with SK-MEL-2 melanoma; 106% in the test on EKVX NSCLC; 92.5% with SN12C renal; 64.7% with UO-31 renal; 104% in the test on TK-10 renal; 41.8% with ACHN renal. The growth in the test with A498 renal is 104%; in the test with CCRF-CEM leukemia it was -2.07% (active); in the test with MOLT-4 leukemia, 83%; in the test with SR leukemia it was -1.93% (active); in the test on RPMI-8226 leukemia, 73.1%; with OVCAR-8 ovarian, 101%. The growth with OVCAR-5 ovarian was 95.1%; in the test on OVCAR-4 ovarian, 104%; with SK-OV-3 ovarian, 109%; in the test on IGROV1 ovarian, 110%; in the test on OVCAR-3 ovarian it was 116%; with NCI/ADR-RES ovarian, 74.9%.
As for `CC(C)(C)c1ccc(C(=O)Nc2sc3c(c2C#N)CCC(=O)C3)cc1`, the growth with SK-MEL-2 melanoma was 12.8%; in the test on EKVX NSCLC, 19.1%; in the test with SN12C renal, 9.18% (active); with UO-31 renal, -99% (active); in the test with TK-10 renal it was 24.3%; in the test with ACHN renal, -84% (active). The growth is 89.8% in the test on A498 renal; 8.53% (active) in the test with CCRF-CEM leukemia; 10.6% in the test with MOLT-4 leukemia; 4.39% (active) with SR leukemia; -8.65% (active) in the test on RPMI-8226 leukemia; 16.6% in the test on OVCAR-8 ovarian. For the same molecule, the growth in the test on OVCAR-5 ovarian is 21%; in the test with OVCAR-4 ovarian, -73.8% (active); in the test with SK-OV-3 ovarian, 57.4%; in the test with IGROV1 ovarian it was 25.8%; with OVCAR-3 ovarian, -29.6% (active); in the test on HS 578T breast it was 30.5%. In the test on NCI/ADR-RES ovarian, the growth is 9.31% (active).
Consider `CCC(C)C(N)C(=O)NC(CC(C)C)C(=O)N1CCCC1C(=O)NC(Cc1c[nH]c2ccccc12)C(=O)NC(CCCCN)C(=O)NC(Cc1c[nH]c2ccccc12)C(=O)N1CCCC1C(=O)NC(Cc1c[nH]c2ccccc12)C(=O)NC(Cc1c[nH]c2ccccc12)C(=O)N1CCCC1C(=O)NC(Cc1c[nH]c2ccccc12)C(=O)NC(CCCNC(=N)N)C(=O)NC(CCCNC(=N)N)C(N)=O` (centres undefined), for which the growth in the test with SK-MEL-2 melanoma is 108%; with EKVX NSCLC, 104%; with SN12C renal, 101%; in the test with UO-31 renal, 68.1%; with TK-10 renal, 124%; in the test on ACHN renal, 98%. Besides, the growth in the test on A498 renal was 130%; in the test with CCRF-CEM leukemia, -58.7% (active); with MOLT-4 leukemia it was -28.2% (active); in the test on SR leukemia, 10.9%; in the test on RPMI-8226 leukemia, 75%; in the test with OVCAR-8 ovarian it was 75.5%. The growth is 98.8% in the test on OVCAR-5 ovarian; 119% in the test on OVCAR-4 ovarian; 109% with SK-OV-3 ovarian; 58.4% in the test on IGROV1 ovarian; 101% in the test on OVCAR-3 ovarian; 105% with HS 578T breast. The growth in the test with NCI/ADR-RES ovarian is 92.1%.
For `CCOC(=O)c1c(C)nc2c(c1N)C(=O)C(=O)N2CCc1ccc(OC)c(OC)c1`, the growth in the test on SK-MEL-2 melanoma was 75.5%; in the test with EKVX NSCLC, 57.6%; with SN12C renal, 89.1%; in the test with UO-31 renal it was 57.5%; in the test with TK-10 renal, 70.8%; in the test with ACHN renal, 74%. The growth in the test on A498 renal is 55.5%; in the test on CCRF-CEM leukemia, 75.1%; with MOLT-4 leukemia it was 57.3%; in the test on SR leukemia, 35.9%; in the test with RPMI-8226 leukemia it was 42.7%; with OVCAR-8 ovarian, 77.9%. The growth in the test with OVCAR-5 ovarian was 94.9%; in the test with OVCAR-4 ovarian it was 54.8%; with SK-OV-3 ovarian, 76.6%; in the test with OVCAR-3 ovarian, 61.5%; in the test with HS 578T breast it was 89%; with NCI/ADR-RES ovarian it was 41.9%.
In the case of `C=C(c1ccc(C(=O)O)c(F)c1)c1cc2c(cc1C)C(C)(C)C=CC2(C)C`, the growth is 87.1% in the test with SK-MEL-2 melanoma; 69.9% in the test with EKVX NSCLC; 83.1% in the test with SN12C renal; 81.4% in the test with UO-31 renal; 94.4% in the test on TK-10 renal; 83.4% with ACHN renal. Further, the growth with A498 renal was 75.8%; in the test on CCRF-CEM leukemia, 85.3%; with MOLT-4 leukemia it was 87.3%; with SR leukemia it was 91.6%; with RPMI-8226 leukemia it was 26.3%; in the test with OVCAR-8 ovarian, 82.8%. The growth in the test on OVCAR-5 ovarian was 111%; in the test on OVCAR-4 ovarian, 81.2%; in the test with SK-OV-3 ovarian, 73%; in the test on IGROV1 ovarian, 90.4%; in the test with OVCAR-3 ovarian, 92.5%; with HS 578T breast, 61.9%. For the same molecule, in the test on NCI/ADR-RES ovarian, the growth is 83.1%.
As for `Fc1ccc(/C=C/c2cc(/C=C/c3ccc(F)cc3)n(-c3cc(F)cc(F)c3)n2)cc1`, the growth is 90.8% with SK-MEL-2 melanoma; 92.3% with EKVX NSCLC; 102% with SN12C renal; 82.8% in the test with UO-31 renal; 82.5% in the test on TK-10 renal; 99% in the test on ACHN renal. The growth in the test on A498 renal is 95.6%; with CCRF-CEM leukemia, 3.7% (active); with MOLT-4 leukemia it was 103%; with SR leukemia, 87.5%; in the test on RPMI-8226 leukemia, 73.8%; in the test on OVCAR-8 ovarian it was 112%. The growth with OVCAR-5 ovarian was 95.2%; with OVCAR-4 ovarian, 107%; in the test on SK-OV-3 ovarian, 97.4%; with IGROV1 ovarian, 90.3%; in the test with OVCAR-3 ovarian, 108%; in the test on HS 578T breast it was 114%. In the test with NCI/ADR-RES ovarian, the growth was 101%.
